Compound activity from PubChem BioAssay.
CF NFkB inh: cystic fibrosis NF-kB activation inhibition; KKLEB NF-kB-GFP reporter, PAF-induced, GFP fluorescence overnight; hit rate 0.86% among 360,000; inhibition, % at 5 µM;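 active means at least 50% inhibition at 5 µM, scaled per plate between neutral and stimulator controls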;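 further: PAF is a Pseudomonas aeruginosa culture filtrate used as stimulus; plate controls were PAF-stimulated DMSO wells for no effect and unstimulated DMSO wells for full effect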
Peg3 prom inh: Peg3 promoter activity inhibition | inhibition, % at 20 µM | hit rate 1.7% among 360,000 | AID 588405 | HeLa PEG-Prom luciferase reporter, luminescence, overnight;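 active means inhibition of at least 50% at 20 µM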
KKLEB tox: counter-screen for CF NF-kB inhibitors: cytotoxicity; KKLEB CF airway cells viability, ATPlite luminescence, overnight; stronger effect = lower value; cells stimulated with P. aeruginosa culture filtrate; activity change (cytotoxicity), % at 5 µM; hit rate 0.36% among 360,000;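 active means corrected activity change at or below -50% at 5 µM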
EBV LMP1 NFkB: reduces LMP1-driven NF-kappaB luciferase signal; LMP1-induced NF-kappaB luciferase reporter cells, luminescence; inhibition, % at 12.5 µM; hit rate 0.69% among 350,000; AID 504558; in the data active means inhibition above about 41%;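 further: 0% = neutral control wells and 100% = reference inhibitor control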
HIF-2a inh: inhibitors of HIF-2a; 786-0 RCC cells HIF-2a reporter, luciferase luminescence, overnight; inhibition, % at 18.8 µM; hit rate 0.72% among 360,000; AID 624352;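 active means inhibition of the luminescence signal of 40% or more relative to plate controls, in a single-dose primary screen at 18.75 µM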
Shn3 inh set2: reduces Shn3 3'UTR luciferase signal in osteoblasts. Clone20 osteoblast Shn3 3'UTR firefly luciferase, 24 h. inhibition, % at 12.5 µM. hit rate 0.52% among 360,000;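 active means mean inhibition of at least 75% with every replicate also reaching 75%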;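 further: 0% = median of neutral control wells and 100% = pilot-screen positive control compound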
Starred values were filed as active, the others as inactive; / = no result shown; ! = not active in a repeat. Most compounds without a hit are left out; they make up all but 2.9% or so of the library.

SMILES	CF NFkB inh	Peg3 prom inh	KKLEB tox	EBV LMP1 NFkB	HIF-2a inh	Shn3 inh set2
N#C/C(N=Nc1ccccc1O)=N\Nc1ccccc1O	-46.3	66.6*	0.6	-25.6	-70.7	34.5
COc1cc(OC)cc(-c2c(-c3ccsc3)c3cc(Br)ccc3n2C)c1	-2.6	2.4	7.8	-12.4	13.3	6.0
CN(Cc1ccccc1)C(=O)c1cccc(NC(=O)Cc2ccc(NC(=O)C3CCN(C(=O)C4CCCCC4)CC3)cc2)c1	12.1	16.1	-5.6	-4.5	5.9	-11.0
Cc1ccc2c(NC(=O)c3ccco3)cccc2n1	1.1	11.2	2.4	3.4	-9.2	-7.7
COc1ccc(N2CCN(c3ncnc4c3cnn4-c3ccc(C)cc3C)CC2)cc1	-9.7	14.3	7.3	12.2	9.4	72.6
O=C1[C@@H]2Cc3c([nH]c4ccccc34)C(c3cccc(Br)c3)N2C(=O)CN1C1CCN(Cc2ccccc2)CC1 (some centres undefined)	17.1	96.0*	-12.5	-13.7	-28.4	25.6
CC(=O)O[C@H](CC(=O)O)C[N+](C)(C)C	-14.9	3.0	12.5	59.2*	7.0	74.0
Cc1ccc(NC2=C(Cl)C(=O)c3ccccc3C2=O)cc1	15.9	95.8*	6.1	-5.9	-55.0	-59.3
Cc1cc(C)c(NC(=O)COc2cccnc2[N+](=O)[O-])c(C)c1	6.2	-4.7	7.0	-0.4	-15.4	16.1
COC(=O)[C@]12CCCCC=C1N(Cc1ccco1)C(=O)[C@H](CC(=O)NCCc1ccccc1OC)C2	/	/	/	/	4.6	/
COCCNc1nc(Oc2cccc(F)c2)c2sccc2n1	33.3	7.5	-13.7	/	7.8	2.7
C=C(CN(C)C)C(=O)c1cc(C)ccc1C	30.2	99.9*	0.1	-6.0	90.4*	94.9*
O=C(NNC(=O)C12CC3CC(CC(C3)C1)C2)[C@@H]1C[C@H]1c1ccccc1	8.8	-9.5	-1.8	-6.1	-32.2	46.6
CCNc1nc(NCC)nc(Oc2ccc(C(=O)OC)cc2)n1	34.5	23.6	-21.3	-2.5	1.7	-3.6
O=C(NC1CCCC1)C(c1ccccn1)N(C(=O)c1csnn1)c1ccccc1Cl (centres undefined)	-6.3	-3.4	3.1	-2.5	10.1	3.5
COc1ccc(-c2csc3ncnc(Nc4ccc(O)cc4)c23)cc1	32.1	2.2	-2.2	18.3	21.2	18.6
COc1cc(OC)c2nc(C)c3c(c2c1)N(c1ccc(O)cc1)CC3	-222.9	65.1*	7.3	-9.1	22.3	28.5
CC(=O)Oc1ccc(C(=O)O)cc1OC(C)=O	21.2	-10.4	-7.2	6.4	15.2	-3.8
CCN1c2ccccc2N(C)C1(C)c1ccccc1 (centres undefined)	-17.6	-4.8	-1.4	7.9	25.8	89.1*
Cc1ccc(C(OCC(O)CNCc2ccc(F)cc2)c2ccccc2)cc1 (centres undefined)	16.1	100.0*	-11.5	3.2	19.9	41.1
O=C1Nc2ccccc2/C1=C\C(=O)c1ccccc1	16.6	65.1*	-14.4	1.5	11.7	64.9
CC(=O)Nc1ccc(C(=O)Nc2nc(-c3ccccn3)cs2)cc1	15.7	-27.0	-9.8	-2.1	-75.3	-22.1
Cc1c(C(=O)OCc2ccccc2)[nH]c2c1C(=O)CC(c1ccco1)C2 (centres undefined)	56.6*	-6.8	-30.3	14.6	-28.3	85.7*
CCCCCCCNC(=O)C1(CC2CC(c3ccc(Cl)cc3)=NO2)CCN(C(=O)Cc2ccc(F)cc2)CC1 (centres undefined)	14.8	19.1	-23.0	2.6	13.7	9.4
Clc1ccc(-n2cnc3c(Cl)ncnc32)cc1Cl	-3.0	74.2*	-7.7	18.5	-0.4	22.3
SMILES	CF NFkB inh	Peg3 prom inh	KKLEB tox	EBV LMP1 NFkB	HIF-2a inh	Shn3 inh set2
COC(=O)c1ccc(CSc2nnc(-c3c[nH]c4ccccc34)n2C)o1	-4.9	-0.4	5.0	-4.6	-9.8	6.5
CC1(C(=O)Nc2ccccc2Br)CCN1C(=O)Cc1ccc(Cl)cc1Cl (centres undefined)	0.2	11.4	8.5	/	5.3	-4.2
Cc1ccc(C2C(/C=C3/SC(=S)NC3=O)=C(c3cccs3)Oc3ccccc32)cc1 (centres undefined)	63.5*	45.9	-37.9	-7.1	-44.7	22.4
COc1ccc(S(=O)(=O)N(C)C[C@H]2Oc3ccc(NC(=O)Nc4ccc(C(F)(F)F)cc4)cc3C(=O)N([C@H](C)CO)C[C@@H]2C)cc1	23.1	41.4	-15.0	-5.2	-26.6	57.5
C=CCC(C=C)[N+]1(CC(=O)OC)CCCCC1 (centres undefined)	-13.6	4.8	1.9	-6.6	3.8	-15.5
O=C(CCl)N1CCN(S(=O)(=O)c2ccc3ccccc3c2)CC1	-20.0	109.8*	-18.6	2.0	30.5	3.8
CCOC(=O)c1ccc(NC(=O)c2nc(S(=O)(=O)Cc3ccccc3)ncc2Cl)cc1	95.1*	109.6*	-65.8*	9.7	88.5*	96.1*
Cc1cc(C)nc(SCC(=O)OCN2C(=O)c3ccccc3C2=O)n1	-6.7	0.9	1.3	85.4*	17.9	-7.4
O=C(NCCc1ccccc1F)C1C(=O)Nc2ccccc2C(=O)N1C1CCCCC1 (centres undefined)	/	/	/	/	2.8	/
Cc1ccc(O)c(C(=O)c2cnn(-c3ccccc3)c2)c1	7.1	-179.0	6.8	5.9	-29.1	-55.3
O=S1(=O)CCN(c2ccccc2CC(c2c[nH]c3ccccc23)c2c[nH]c3ccccc23)CC1	7.4	57.4*	15.2	-12.2	-12.4	13.8
CS(=O)(=O)c1ccc2nc(NC(=O)Nc3ccc(Cl)c(Cl)c3)sc2c1	25.2	41.3	-6.8	-29.0	5.4	10.6
COc1cc(-c2nc(C(=O)NCC3CCCO3)cc3c2[nH]c2ccccc23)cc(OC)c1OC (centres undefined)	9.9	56.6*	3.2	91.6*	-77.5	40.3
CCOc1ccc(Nc2cc(C)c3ccccc3n2)cc1	-1.0	-319.9	-4.2	/	-231.9	-69.5
CCOC(=O)c1sc(NC(=O)CNCc2cccnc2)c(C(=O)OCC)c1C	-17.9	20.1	-7.2	-4.0	10.8	6.2
COc1ccc2nc(C)cc(Nc3ccc(N4CCN(C)CC4)cc3)c2c1	-58.2	110.8*	-8.1	-9.4	-47.4	-16.7
Cc1nn(-c2ccccc2)c2c1C(c1ccc(O)c(O)c1)N1C(=N2)C(Nc2ccccc2)=Nc2ccccc21 (centres undefined)	-11.8	21.4	-0.5	6.7	18.4	-3.7
COc1ccc(CNC(=O)c2cc3c(C)nc4ccccc4c3o2)c(OC)c1	-5.7	11.1	-4.9	/	-1.9	89.7*
COc1cc(-c2cc(C(=O)N3CCN(c4ccccn4)CC3)c3ccccc3n2)cc(OC)c1OC	-17.7	37.5	-11.6	16.8	-10.6	-4.9
COc1ccccc1N(Cc1ccccc1)S(=O)(=O)c1cccc(C(=O)O)c1	12.8	4.7	-0.7	-6.0	18.7	11.8
Cc1ccccc1Cn1cc(NC(=O)c2cc(-c3ccco3)on2)cn1	-0.6	-3.4	-2.1	-1.4	-102.6	-1.6
CCc1ccc(/C=C2/C(=O)N(c3ccccc3)C(=S)N2CC(=O)OC)s1	18.3	27.7	-20.8	5.2	25.5	8.5
CCCCn1c(N)c(N(CCOC)C(=O)c2ccc(C)c(S(=O)(=O)N3CCCCC3)c2)c(=O)[nH]c1=O	2.5	12.3	-13.3	-8.4	6.4	-13.8
